# According to PubChem BioAssay AID1508601 (ICCB-Longwood Screening Facility, Harvard Medical School, 2020):
# In all, about 5,700 compounds went through this assay and about 85 (1%) were called active. This is one part of a sample in which actives are shown more often than they occur. Rule as the data show it: active = p53-positive nuclei above about 36% (passing the limit was not always enough); inactive = the rest.
# Experiments:
# [1] = p53 stabilisation in HPV-positive human cells, imaging, p53-positive nuclei imaging, 24 h, 48 h (AID 1508601); settings: 24/48 h
# [2] = target: Cellular tumor antigen p53 (Homo sapiens) (UniProt P04637); test: as above; settings: 24/48 h, stronger effect = higher value
# [3] = measured here: cell number at 24 h, Library stock concentration: 10 mM
# [4] = measured here: cell number at 48 h, Library stock concentration: 10 mM
# [5] = Library stock concentration: 10 mM
# [6] = measured here: p53 positive nuclei at 24 h, Library stock concentration: 10 mM
# Chain of Cellular tumor antigen p53 (Homo sapiens) (P04637 whole entry, looked up): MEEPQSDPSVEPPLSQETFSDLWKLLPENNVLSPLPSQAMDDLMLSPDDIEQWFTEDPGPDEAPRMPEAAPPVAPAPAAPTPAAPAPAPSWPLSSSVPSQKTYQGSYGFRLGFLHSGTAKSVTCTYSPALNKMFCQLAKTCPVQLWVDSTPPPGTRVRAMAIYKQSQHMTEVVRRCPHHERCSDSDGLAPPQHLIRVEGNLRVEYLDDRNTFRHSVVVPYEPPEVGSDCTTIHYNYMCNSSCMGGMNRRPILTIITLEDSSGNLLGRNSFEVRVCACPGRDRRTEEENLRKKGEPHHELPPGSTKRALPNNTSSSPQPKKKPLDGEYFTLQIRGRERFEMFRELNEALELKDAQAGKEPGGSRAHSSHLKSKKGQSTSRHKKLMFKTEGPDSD
compound,measurement,setting,value
O=C(O)CCCCCCCCCCCNC(=O)NC12CC3CC(CC(C3)C1)C2,"nuclei count, normalised","[1]; measured here: cell number at 24 h, Library stock concentration: 46 uM",111%
same,"nuclei count, normalised","[1]; measured here: cell number at 24 h, Library stock concentration: 278 uM",105%
same,"nuclei count, normalised","[1]; measured here: cell number at 24 h, Library stock concentration: 1.67 mM",106%
same,"nuclei count, normalised",[1]; [3],101%
same,"nuclei count, normalised","[1]; measured here: cell number at 24 h, concentration not given here",106%
same,"nuclei count, normalised","[1]; measured here: cell number at 48 h, Library stock concentration: 46 uM",111%
same,"nuclei count, normalised","[1]; measured here: cell number at 48 h, Library stock concentration: 278 uM",105%
same,"nuclei count, normalised","[1]; measured here: cell number at 48 h, Library stock concentration: 1.67 mM",103%
same,"nuclei count, normalised",[1]; [4],101%
same,"nuclei count, normalised","[1]; measured here: cell number at 48 h, concentration not given here",113%
same,"p53-positive nuclei, normalised",[2]; Library stock concentration: 46 uM,-0.188% (inactive)
same,"p53-positive nuclei, normalised",[2]; Library stock concentration: 278 uM,0.036% (inactive)
same,"p53-positive nuclei, normalised",[2]; Library stock concentration: 1.67 mM,0.0433% (inactive)
same,"p53-positive nuclei, normalised",[2]; [5],0.0468% (inactive)
same,"p53-positive nuclei, normalised",[2]; concentration not given here,-0.166% (inactive)
same,"p53-positive nuclei, normalised","[2]; measured here: p53 positive nuclei at 24 h, Library stock concentration: 46 uM",-0.135%
same,"p53-positive nuclei, normalised","[2]; measured here: p53 positive nuclei at 24 h, Library stock concentration: 278 uM",-0.135%
same,"p53-positive nuclei, normalised","[2]; measured here: p53 positive nuclei at 24 h, Library stock concentration: 1.67 mM",0.0415%
same,"p53-positive nuclei, normalised",[2]; [6],-0.0737%
same,"p53-positive nuclei, normalised","[2]; measured here: p53 positive nuclei at 24 h, concentration not given here",-0.144%
COC(=O)C=CC(=O)N(O)CCCCNCc1ccc(COC(=O)Nc2cccc3ccccc23)cc1,"nuclei count, normalised","[1]; measured here: cell number at 24 h, Library stock concentration: 80 uM",119%
same,"nuclei count, normalised","[1]; measured here: cell number at 24 h, Library stock concentration: 400 uM",118%
same,"nuclei count, normalised","[1]; measured here: cell number at 24 h, Library stock concentration: 2 mM",116%
same,"nuclei count, normalised",[1]; [3],97.3%
same,"nuclei count, normalised","[1]; measured here: cell number at 48 h, Library stock concentration: 80 uM",112%
same,"nuclei count, normalised","[1]; measured here: cell number at 48 h, Library stock concentration: 400 uM",113%
same,"nuclei count, normalised","[1]; measured here: cell number at 48 h, Library stock concentration: 2 mM",110%
same,"nuclei count, normalised",[1]; [4],92.8%
same,"p53-positive nuclei, normalised",[2]; Library stock concentration: 80 uM,-0.786% (inactive)
same,"p53-positive nuclei, normalised",[2]; Library stock concentration: 400 uM,-0.552% (inactive)
same,"p53-positive nuclei, normalised",[2]; Library stock concentration: 2 mM,-0.616% (inactive)
same,"p53-positive nuclei, normalised",[2]; [5],-0.57% (inactive)
same,"p53-positive nuclei, normalised","[2]; measured here: p53 positive nuclei at 24 h, Library stock concentration: 80 uM",-0.122%
same,"p53-positive nuclei, normalised","[2]; measured here: p53 positive nuclei at 24 h, Library stock concentration: 400 uM",-0.0743%
same,"p53-positive nuclei, normalised","[2]; measured here: p53 positive nuclei at 24 h, Library stock concentration: 2 mM",-0.0278%
same,"p53-positive nuclei, normalised",[2]; [6],-0.0473%
CC(=O)OC1C(=O)[C@]2(C)C(O)CC3OC[C@@]3(OC(C)=O)C2C(OC(=O)c2ccccc2)[C@]2(O)CC(OC(=O)C(O)C(NC(=O)c3ccccc3)c3ccccc3)C(C)=C1C2(C)C (stereo not given in full),"nuclei count, normalised","[1]; measured here: cell number at 24 h, Library stock concentration: 500 nM",124%
same,"nuclei count, normalised","[1]; measured here: cell number at 24 h, Library stock concentration: 1.5 uM",89.9%
same,"nuclei count, normalised","[1]; measured here: cell number at 24 h, Library stock concentration: 4.6 uM",58.2%
same,"nuclei count, normalised","[1]; measured here: cell number at 24 h, Library stock concentration: 13.7 uM",49%
same,"nuclei count, normalised","[1]; measured here: cell number at 24 h, Library stock concentration: 41 uM",47.4%
same,"nuclei count, normalised","[1]; measured here: cell number at 24 h, Library stock concentration: 123 uM",43.5%
same,"nuclei count, normalised","[1]; measured here: cell number at 24 h, Library stock concentration: 370 uM",42%
same,"nuclei count, normalised","[1]; measured here: cell number at 24 h, Library stock concentration: 1.111 mM",43.9%
same,"nuclei count, normalised","[1]; measured here: cell number at 24 h, Library stock concentration: 3.33 mM",33.4%
same,"nuclei count, normalised","[1]; measured here: cell number at 24 h, Library stock concentration: 3.333 mM",39.5%
same,"nuclei count, normalised",[1]; [3],44%
same,"nuclei count, normalised","[1]; measured here: cell number at 48 h, Library stock concentration: 500 nM",119%
same,"nuclei count, normalised","[1]; measured here: cell number at 48 h, Library stock concentration: 1.5 uM",71.2%
same,"nuclei count, normalised","[1]; measured here: cell number at 48 h, Library stock concentration: 4.6 uM",36.2%
same,"nuclei count, normalised","[1]; measured here: cell number at 48 h, Library stock concentration: 13.7 uM",29.7%
same,"nuclei count, normalised","[1]; measured here: cell number at 48 h, Library stock concentration: 41 uM",28.6%
same,"nuclei count, normalised","[1]; measured here: cell number at 48 h, Library stock concentration: 123 uM",29.2%
same,"nuclei count, normalised","[1]; measured here: cell number at 48 h, Library stock concentration: 370 uM",26.7%
same,"nuclei count, normalised","[1]; measured here: cell number at 48 h, Library stock concentration: 1.111 mM",28.6%
same,"nuclei count, normalised","[1]; measured here: cell number at 48 h, Library stock concentration: 3.33 mM",27.2%
same,"nuclei count, normalised","[1]; measured here: cell number at 48 h, Library stock concentration: 3.333 mM",26.4%
same,"nuclei count, normalised",[1]; [4],28.4%
same,"p53-positive nuclei, normalised",[2]; Library stock concentration: 500 nM,0.615% (inactive)
same,"p53-positive nuclei, normalised",[2]; Library stock concentration: 1.5 uM,7.83% (inactive)
same,"p53-positive nuclei, normalised",[2]; Library stock concentration: 4.6 uM,11.3% (inactive)
same,"p53-positive nuclei, normalised",[2]; Library stock concentration: 13.7 uM,5.37% (inactive)
same,"p53-positive nuclei, normalised",[2]; Library stock concentration: 41 uM,2.36% (inactive)
same,"p53-positive nuclei, normalised",[2]; Library stock concentration: 123 uM,1.56% (inactive)
same,"p53-positive nuclei, normalised",[2]; Library stock concentration: 370 uM,0.755% (inactive)
same,"p53-positive nuclei, normalised",[2]; Library stock concentration: 1.111 mM,1.14% (inactive)
same,"p53-positive nuclei, normalised",[2]; Library stock concentration: 3.33 mM,-0.197% (inactive)
same,"p53-positive nuclei, normalised",[2]; Library stock concentration: 3.333 mM,0.0812% (inactive)
same,"p53-positive nuclei, normalised",[2]; [5],0.227% (inactive)
same,"p53-positive nuclei, normalised","[2]; measured here: p53 positive nuclei at 24 h, Library stock concentration: 500 nM",-0.0449%
same,"p53-positive nuclei, normalised","[2]; measured here: p53 positive nuclei at 24 h, Library stock concentration: 1.5 uM",0.807%
same,"p53-positive nuclei, normalised","[2]; measured here: p53 positive nuclei at 24 h, Library stock concentration: 4.6 uM",1.13%
same,"p53-positive nuclei, normalised","[2]; measured here: p53 positive nuclei at 24 h, Library stock concentration: 13.7 uM",-0.0184%
same,"p53-positive nuclei, normalised","[2]; measured here: p53 positive nuclei at 24 h, Library stock concentration: 41 uM",0.131%
same,"p53-positive nuclei, normalised","[2]; measured here: p53 positive nuclei at 24 h, Library stock concentration: 123 uM",0.31%
same,"p53-positive nuclei, normalised","[2]; measured here: p53 positive nuclei at 24 h, Library stock concentration: 370 uM",0.493%
same,"p53-positive nuclei, normalised","[2]; measured here: p53 positive nuclei at 24 h, Library stock concentration: 1.111 mM",0.16%
same,"p53-positive nuclei, normalised","[2]; measured here: p53 positive nuclei at 24 h, Library stock concentration: 3.33 mM",-0.232%
same,"p53-positive nuclei, normalised","[2]; measured here: p53 positive nuclei at 24 h, Library stock concentration: 3.333 mM",0.515%
same,"p53-positive nuclei, normalised",[2]; [6],0.00376%
